Experimental data as given in PubChem BioAssay (NCATS).
Records with an inconclusive call do not appear. Active and inactive are the calls of the source. Unless noted, calls come from the whole dose curve; as a rule, active = well fitted curve in the direction sought with a large enough effect; inconclusive = small, poorly fitted or top-dose-only effect, or another doubt; inactive = no such curve, though single readings can be large; an effect the other way counts as inactive or inconclusive.

Experiments:
[1] = Cell Viability - BJ (AID 421; calls by dose curve;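 note: potency is the fitted concentration of half-maximal effect; cells exposed to compound for 40 hours at 37 °C before readout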); details: BJ fibroblast viability, qHTS
Procedure, shortened: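 Normal human BJ foreskin fibroblasts, 1500/well in complete medium, treated 40 hr at 37 °C. Cellular ATP by CellTiter-Glo luminescence; normalized to DMSO and 100 uM tamoxifen, AC50 from Hill fit.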

[2] = Cell Viability - Jurkat (AID 426;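 active = dose-dependent loss of cell ATP signal giving a full or clear fitted curve, ranked by lower potency value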; note: potency is the fitted concentration of half-maximal effect); details: qHTS
Procedure, shortened: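 Cytotoxicity taken as drop in cellular ATP (CellTiter-Glo luminescence, 20 min room temperature) after 40 hr, 37C treatment of 5000 Jurkat Clone E6-1 cells per well; concentration-response fitted with Hill equation for AC50.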

[3] = Cell Viability - Hek293 (AID 427;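 active = compounds whose dose-response curve shows a full or clear partial loss of cell viability, called from curve shape rather than a numeric limit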;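 note: potency is the fitted concentration of half-maximal effect; cells exposed to compound for 40 hours at 37 °C before reading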); details: qHTS
Procedure, shortened: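 HEK293 cells in complete medium were exposed to compound for 40 hr at 37 °C, then cellular ATP was read by CellTiter-Glo luminescence. Data were normalized to DMSO (basal) and 100 uM tamoxifen (100% inhibition), and AC50 came from Hill fits.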

[4] = Cell Viability - HepG2 (AID 433; calls by dose curve;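 note: potency is the fitted concentration of half-maximal effect; potency for ATP loss meaning cytotoxicity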); details: qHTS
Procedure, shortened: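 HepG2 hepatocellular carcinoma cells (1500/well) were treated with compounds for 40 h at 37 °C in complete medium; intracellular ATP was read by CellTiter-Glo luminescence. Data were normalized to DMSO and 100 uM tamoxifen, and AC50 came from Hill fits.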

[5] = Cell Viability - MRC5 (AID 434; calls by dose curve;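 note: potency is the fitted concentration of half-maximal effect; potency reflects cytotoxicity seen as loss of intracellular ATP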); details: MRC5 lung fibroblast viability, qHTS
Procedure, shortened: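 AC50 values come from Hill-equation fits of intracellular ATP loss, measured by CellTiter-Glo luminescence. Normal lung fibroblasts (MRC5) had 40 hr compound treatment at 37 C, normalized between DMSO and 100 uM tamoxifen.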

[6] = Cell Viability - SK-N-SH (AID 435; calls by dose curve; note: potency is the fitted concentration of half-maximal effect); details: SK-N-SH neuroblastoma cell viability qHTS
Procedure, shortened: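 SK-N-SH human neuroblastoma cells (1500/well) were exposed to compounds in complete medium for 40 h at 37 °C, and intracellular ATP was then measured by CellTiter-Glo luminescence. AC50 was taken from Hill fits, normalized to DMSO and 100 uM tamoxifen.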

[7] = biological target: Mitogen-activated protein kinase 10 (Mus musculus) (UniProt Q61831); assay: JNK3 AlphaScreen Assay (AID 530; active = well fitted curve in either direction with a large enough effect, not every such curve was filed as active;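 note: kinase came from lysate of stimulated human HepG2 cells; signal reports phosphorylation of biotinylated GST-cJun 1-79 at Ser73 with 10 µM ATP; % is set by controls: 0 for no effect and ±100 for the full control effect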)
Procedure, shortened: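 qHTS titrations with 15 min compound pre-incubation before adding ATP (10 uM final). Read-out: AlphaScreen of Ser73-phosphorylated biotin-GST-cJun using HepG2 lysate JNK3 activated by IL-1β and TNFα.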

[8] = Cell Viability - N2a (AID 540); details: N2a mouse neuroblastoma cell viability; activity change, negative = cytotoxicity: at 92.2 µM (top of the series);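 note: plate controls were DMSO alone for no effect and tamoxifen control for full effect; nearly all actives have a fitted effect of over 45% in size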
Procedure, shortened: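 CellTiter-Glo ATP luminescence, read 20 min after reagent at room temperature, reported viability following 40 h compound treatment at 37 °C. N2a mouse neuroblastoma cells seeded 1500/well; Hill equation gave AC50.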

[9] = Cell Viability - NIH 3T3 (AID 541); details: NIH 3T3 cell viability, qHTS; activity change, negative = cytotoxicity: at 92.2 µM (top of the series);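 note: plate controls were DMSO alone for no effect and tamoxifen positive control for full effect; nearly all actives have a fitted effect of over 25% in size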
Procedure, shortened: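 Intracellular ATP (CellTiter-Glo luminescence, 20 min at room temperature) measured after 40 hr compound exposure at 37 °C of 1000 NIH 3T3 mouse fibroblasts/well in complete medium; AC50 derived by Hill-equation modelling of qHTS concentration-response curves.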

[10] = Cell Viability - HUV-EC-C (AID 542); note: % is set by controls: 0 for no effect and ±100 for the full control effect; nearly all actives have a fitted effect of over 35% in size
Procedure, shortened: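 CellTiter-Glo luminescence measured ATP loss in HUV-EC-C cells (1000/well) after 40 hr compound exposure at 37 °C, in complete culture medium. Concentration-response data were Hill-fitted to give AC50.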

[11] = Cell Viability - H-4-II-E (AID 543); note: % is set by controls: 0 for no effect and ±100 for the full control effect; nearly all actives have a fitted effect of over 35% in size
Procedure, shortened: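 CellTiter-Glo luminescence (intracellular ATP) measured after 40 h compound exposure at 37 °C in H-4-II-E rat hepatoma cells seeded at 1500/well. Values are AC50s fitted with the standard Hill equation.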

[12] = Cell Viability - SH-SY5Y (AID 544); details: SH-SY5Y neuroblastoma cell viability; viability change, negative = cytotoxic: at 92.2 µM (top of the series); note: nearly all actives have a fitted effect of over 55% in size
Procedure, shortened: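 Cytotoxicity measured via ATP-dependent luciferase luminescence (CellTiter-Glo) following 40 h, 37 °C exposure of 1500 SH-SY5Y cells per well. Concentration-response data were fitted with the standard Hill equation to give AC50.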

[13] = Cell Viability - Renal Proximal Tubule (AID 545); details: renal proximal tubule cells viability, primary cells of rat origin; activity change, negative = cytotoxicity: at 91.7 µM (top of the series); note: nearly all actives have a fitted effect of over 40% in size
Procedure, shortened: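 Primary rat renal proximal tubule cells (1000/well) were treated with compounds for 40 hr at 37 °C in complete medium. Intracellular ATP was measured by CellTiter-Glo luminescence, and AC50 values came from Hill-equation fits of concentration-response data.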

[14] = Cell Viability - Mesenchymal (AID 546); details: mesenchymal cells viability, qHTS; activity change, negative = cytotoxicity: at 91.7 µM (top of the series);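 note: cells exposed to compound for 40 hours before reading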
Procedure, shortened: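 CellTiter-Glo luminescence (intracellular ATP, 20 min room temperature) after 40 hr compound exposure at 37 °C of 1000 glomerulus-derived human kidney mesenchymal cells/well; AC50 values obtained by fitting qHTS concentration-response data to the Hill equation.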

[15] = Cellular Toxicity (caspase-3) HepG2 (AID 654);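 note: cells exposed to compound for 16 hours before reading; 0% = DMSO alone and 100% = caspase signal from 100 µM tamoxifen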
Procedure, shortened: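 Caspase 3/7 activation is measured as a luminescence increase (aminoluciferin substrate) after 16 h compound exposure of human hepatocarcinoma HepG2 cells. AC50 values are Hill fits, scaled between DMSO baseline and 100 uM tamoxifen stimulation.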

[16] = Cellular Toxicity (caspase-3) Jurkat (AID 655); details: Jurkat caspase-3 activation, luminescence; caspase-3 activation: at 92.2 µM (top of the series), DMSO = 0%, tamoxifen = 100%;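 note: cells exposed to compound for 16 h at 37 °C before reading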
Procedure, shortened: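 Jurkat cells (5000/well) in complete medium were treated with compounds for 16 hr at 37 °C, then Caspase-Glo 3/7 luminescence was read after 20 min at room temperature. Data normalized to DMSO (basal) and 100 uM tamoxifen (100%); AC50 from Hill fit.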

[17] = Cellular Toxicity (caspase-3) HUV-EC-C (AID 656)
Procedure, shortened: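 HUV-EC-C endothelial cells, 1000/well, were pre-incubated 5 hr at 37°C, then exposed to compounds for 16 hr at 37°C. Caspase-Glo 3/7 luminescence was read after 20 min at room temperature. AC50 came from Hill fits, normalized to DMSO and 100 uM tamoxifen.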

[18] = Cellular Toxicity (caspase-3) SHSY5Y (AID 657)
Procedure, shortened: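 SH-SY5Y human neuroblastoma cells (1500/well) were treated with compounds for 16 h at 37 °C, then Caspase-Glo 3/7 luminescence was read after 1 h at room temperature. Data normalized to DMSO and 10 uM staurosporine; AC50 from Hill fits.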

[19] = Cellular Toxicity (caspase-3) BJ (AID 658); details: Potency: caspase-3 activation;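 note: 0% = DMSO basal and 100% = 10 µM staurosporine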
Procedure, shortened: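 Caspase-Glo 3/7 luminescence, read 1 hr after reagent at room temperature, in normal BJ fibroblasts exposed 16 hours at 37 °C. AC50 values from Hill-equation concentration-response, scaled between DMSO basal and 10 uM staurosporine as 100%.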

[20] = Cellular Toxicity (caspase-3) MRC-5 (AID 659);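 note: 0% = DMSO basal and 100% = 10 µM staurosporine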
Procedure, shortened: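 Luminescent Caspase-Glo 3/7 read-out (1 h, room temperature) after a 16 h, 37 °C compound exposure of MRC-5 lung fibroblasts at 1500 cells/well. Concentration-response AC50 from Hill equation; 0% DMSO, 100% 10 uM staurosporine.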

[21] = Cellular Toxicity (caspase-3) Mesangial (AID 660); details: mesangial cells, normalized: DMSO 0%, 100 µM tamoxifen 100%; at 91.7 µM (top of the series);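 note: combined caspase 3 and 7 activity read by Caspase-Glo luminescence; cells exposed to compound for 16 h before the caspase read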
Procedure, shortened: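 Caspase 3/7 activation measured by Caspase-Glo 3/7 luminescence (20 min, room temperature) following 16 h exposure of mesangial cells (1000/well); AC50 from Hill-equation fit, normalized to DMSO and 100 uM tamoxifen.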

CCCCCC/C(C=O)=C\c1ccccc1
inactive: Potency [1] > 92 µM | Potency [2] > 92 µM | Potency [3] > 92 µM | Potency [4] > 92 µM | Potency [5] > 92 µM | Potency [6] > 92 µM | Potency [7] | Potency [8] | Potency [9] | Potency [10] | Potency [11] | Potency [12] | Potency [13] | Potency [14] | Potency [15] | Potency [16] | Potency [17] | Potency [18] | Potency [19] | outcome [20] | caspase-3 activation [21] 1.26%
